Ins promoter up = MIN6 insulin promoter up-regulation; z-score at 5 µM; MIN6 insulin promoter-GFP reporter, high-content imaging; active compounds read high; hit rate 0.3% among 190,000;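 active = z-score above 3 at 5 µM with at least 500 cells counted in the well; inconclusive = wells under 500 cells, flagged as cytotoxic or low count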
Insulin prom inh = TRM-6 insulin promoter activity inhibition; TRM-6 cells (human fetal islet line), insulin promoter-eGFP reporter, imaging; reporter expression induced with tamoxifen; inhibition, % at 2 µM; hit rate 0.9% among 130,000; AID 1273;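 active = inhibition above the mean plus 3 SD, with well images judged a real hit on visual review, cut at about 60% in these data, passing the limit was not always enough; inconclusive = inhibition over the cutoff but images rejected on review; inactive = inhibition not above the cutoff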
bCat KO growth = beta-catenin-lacking colon tumor cell growth suppression | HCT116 beta-catenin knockout viability, CellTiter-Glo, 60 h; active compounds read low | viability, % at 10 µM | hit rate 1.5% among 140,000 | AID 818;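 active = viability at or under a set limit, the compound median less 4 SD, cut at about 6% in these data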
L major viab = Leishmania major promastigote growth inhibition | inhibition, % at 10 µM | AID 1063 | Leishmania major promastigotes, resazurin fluorescence viability | hit rate 9% among 200,000; in the data active = inhibition above about 50%;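 also: promastigotes grown with compound for 44 hours at 28 °C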
PTEN del growth = suppresses growth of cells with PTEN deletion; HCT116 PTEN-null viability, CellTiter-Glo, 60 h; active compounds read low; viability, % at 10 µM; AID 827; hit rate 1.2% among 140,000;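 active = viability at or below a set limit, 4 SD under the median of all tested compounds, cut at about 3.7% in these data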;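 also: PTEN knockout HCT116 line with beta catenin targeted HCT116 as companion control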
Autophagy mod = autophagy modulation, high-content screen. MEF GFP-LC3 puncta imaging; test concentration mostly 10 µM. calls only at 10 µM (by protocol). hit rate 0.98% among 190,000. AID 463193;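 active = percentage of spot-positive cells more than 3 SD above its plate mean, without a fluorescence outlier flag or 80% toxicity; inconclusive = no clear call, values can overlap the other calls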
Of the large screens only hits and unclear results are named; the others gave an inactive call; ! = not confirmed by another sample. Compounds with a hit are over-represented: about 9.6% of the library has one in this group of screens.

CN(CCCOc1ccccc1Br)Cc1ccccc1	none (no result: bCat KO growth, PTEN del growth)
Cn1cc(Br)cc2nc(C(F)(F)F)nc1-2	none
COc1ccccc1/C=C/C(=O)NCC(=O)N/N=C/c1cccnc1	none
O=C(O)/C=C/C(=O)Nc1cccc2cccnc12	none (no result: Insulin prom inh, bCat KO growth, L major viab, PTEN del growth, Autophagy mod)
COc1ccc(CC(=O)Nc2cccc(S(=O)(=O)N3CCCCCC3)c2)cc1OC	L major viab 84
COc1ccc(NC(=S)N2CCNC(=O)C2CC(=O)Nc2cccc(Cl)c2C)cc1 (centres undefined)	L major viab 52
O=C(N/N=C/c1ccc2cccc(OCc3ccccc3)c2n1)c1ccc(Br)cc1	L major viab 75 (no result: Insulin prom inh)
O=C(CC(Nc1ccc(F)cc1)C(=O)O)c1ccccc1 (centres undefined)	L major viab 61
Cc1cc(NC(=O)CCc2ccccc2)c([N+](=O)[O-])cc1C	L major viab 50.6
O=[N+]([O-])c1ccc(O)c(/C=N/Nc2ccccn2)c1	L major viab 89 (no result: Insulin prom inh)
COc1cc(C(=O)O/N=C2\C=CC(=O)C=C2C)cc(OC)c1OC	L major viab 97 (no result: Insulin prom inh)
CCN1C(=O)C(CC(=O)Nc2ccc(F)cc2)N(Cc2ccco2)C1=S (centres undefined)	none (no result: Insulin prom inh, bCat KO growth, PTEN del growth)
CCOC(=O)c1c(-c2ccc(F)cc2)csc1NC(=O)CN1C(=O)NC2(CCCCC2C)C1=O (centres undefined)	none
Cc1nnc(-c2cccc(Br)c2)c2cn(-c3ccc(Br)cc3)nc12	none (no result: Insulin prom inh)
Cc1ccc(SCc2[nH]nc3c2C(c2ccco2)C(C#N)=C(N)O3)cc1 (centres undefined)	L major viab 62
COc1ccc(-c2nnc(N)s2)cc1	Insulin prom inh 75
COc1cc(OC)cc(C(=O)N(CCCN2C(=O)c3cccc4cccc(c34)C2=O)c2cccc(OC)c2)c1	none (no result: Insulin prom inh)
CCN(CC)S(=O)(=O)c1cc(C(=O)Nc2ccccc2[N+](=O)[O-])ccc1Cl	L major viab 78, PTEN del growth 2.5
CCN(CC)S(=O)(=O)c1ccc(C)c(NC(=O)Cn2cnc3cc([N+](=O)[O-])ccc3c2=O)c1	L major viab 71.9 (no result: bCat KO growth, PTEN del growth)
Cc1cccc(C)c1NC(=O)C(C)c1ccc(-c2ccccc2)c(F)c1 (centres undefined)	L major viab 100
O=C(/C=C\c1ccccc1)Oc1cccc2cccnc12	L major viab 98 (no result: bCat KO growth, PTEN del growth)
N#Cc1cc2c(=O)n3ccccc3nc2n(-c2ccccc2Cl)c1=O	none (no result: bCat KO growth, PTEN del growth)
Cc1ccccc1CN(C)CC(=O)NC(C)CCc1ccccc1 (centres undefined)	Autophagy mod active (no result: Insulin prom inh, bCat KO growth, PTEN del growth)
O=C(NCc1ccc(F)cc1)c1ccccc1OCc1ccccc1	L major viab 79
CC(C)CC(=O)NC(NC(=S)Nc1cccc2cccnc12)C(Cl)(Cl)Cl (centres undefined)	L major viab 52
Oc1ccc(/C=N/Nc2ncc(Br)cn2)c(O)c1	bCat KO growth 6.0, L major viab 99 (no result: Insulin prom inh)
C[N+]1(CCCOC(=O)C2(c3ccccc3)CCCC2)CCOCC1	none
CSc1ccc(C(=O)/C=C/c2ccc(N)cc2)cc1	none
CSc1ccc(/C=C/C(=O)Nc2ccccc2)cc1	none (no result: bCat KO growth, PTEN del growth)
COc1ccccc1C(=O)C1CCCN(Cc2cccc3nccnc23)C1 (centres undefined)	none (no result: Insulin prom inh, bCat KO growth, PTEN del growth)
CCN(CC)CCC(=O)c1ccc(F)cc1	L major viab 80 (no result: Insulin prom inh, bCat KO growth, PTEN del growth)
CCC(c1nnnn1CCOC)N1CCN(Cc2ccccc2)CC1 (centres undefined)	none
O=C(Nc1ccc2c(c1)OCCO2)c1ccc(Br)s1	L major viab 54
Clc1ccc(/C=N/N2CCN(Cc3ccccc3Cl)CC2)cc1	none (no result: Insulin prom inh, bCat KO growth, PTEN del growth)
CN(C)CCNc1ccc(-c2nn(C)c(=O)c3ccccc23)cc1[N+](=O)[O-]	L major viab 90 (no result: Insulin prom inh, bCat KO growth, PTEN del growth)
CCOc1cc(/C=N/Nc2nc(Nc3ccccc3)nc(N3CCCCC3)n2)ccc1OCC(=O)O	none (no result: bCat KO growth, PTEN del growth)
CCc1ccccc1NC(=O)c1nnn(CC(=O)Nc2cccc(C)c2)c1N	none (no result: Ins promoter up)
CC1Cc2ccccc2N1CC(=O)NC(=O)NCc1ccco1 (centres undefined)	L major viab 97 (no result: Ins promoter up)
O=C1C2CC=C(Cl)CC2C(=O)N1CCc1c[nH]c2ccccc12 (centres undefined)	none
CN(Cc1ncc[nH]1)Cc1cn(-c2ccccc2)nc1-c1ccc2c(c1)OCO2	none (no result: Insulin prom inh, bCat KO growth, L major viab, PTEN del growth, Autophagy mod)
COc1ccc(N2CCN(C(CNC(=O)c3ccco3)c3cccnc3)CC2)cc1 (centres undefined)	none
CCSc1nc2ccccc2[nH]1	Insulin prom inh 100.0!
CN(C)c1nc(N)nc(/C(C#N)=C/C2CC3C=CC2C3)n1 (centres undefined)	Ins promoter up 3
FC(F)Sc1ccc(NC(=S)NCc2ccccc2)cc1	none (no result: Insulin prom inh, bCat KO growth, PTEN del growth)
O=c1c(C(c2ccccc2)c2c(O)sc3ccccc3c2=O)c(O)sc2ccccc12	Insulin prom inh 80.0 (no result: Ins promoter up)
C/C(=N/NC(=O)c1ccco1)c1cccc(NC(=O)c2ccc(C)s2)c1	none
O=C(CN1CCN(Cc2ccccc2)CC1)Nc1ccc2c(c1)CCC2	L major viab 74 (no result: bCat KO growth, PTEN del growth)
Cc1cc(NC(=O)CSc2ccc3nnc(-c4cccnc4)n3n2)no1	none (no result: Insulin prom inh)
COc1ccccc1CNc1nc2nc(C)c(C)c(=O)n2[nH]1	none (no result: Insulin prom inh)
COc1cccc(/C=N/NC(=O)c2cc(-c3cccn3C)n[nH]2)c1O	L major viab 98.4 (no result: Ins promoter up, Insulin prom inh)
O=C(COC(=O)CN1C(=O)c2ccccc2C1=O)Nc1ncc(Cl)cc1Cl	none (no result: Insulin prom inh)
CC(C)(C)c1ccc(C(=O)NNC(=O)c2cccc(-n3cnnn3)c2)cc1	none (no result: Insulin prom inh, bCat KO growth, L major viab, PTEN del growth, Autophagy mod)
Cc1nn(C)c(C(=O)Nc2ccc(Cl)c([N+](=O)[O-])c2)c1Cl	none (no result: Insulin prom inh)
Cc1ccc(NC(=O)c2ccccc2O)cc1	none
CC/C(=N\NC(=O)Nc1nonc1N)c1ccc(OC)c(OC)c1	none (no result: Insulin prom inh, bCat KO growth, L major viab, PTEN del growth, Autophagy mod)
OC1(c2cccc(C(F)(F)F)c2)CCN(c2ncnc3c2[nH]c2ccccc23)CC1	bCat KO growth 1.2, L major viab 98.3, PTEN del growth 1.3, Autophagy mod active (no result: Ins promoter up, Insulin prom inh)
Cc1cccc(Cn2cc(SCC(=O)Nc3nccs3)c3ccccc32)c1	none (no result: Insulin prom inh)
Cc1cccc(C)c1NC(=O)CSc1cc(C(=O)c2nccn2C)c2ccccc2n1	none
COc1ccc(N/C=C/c2nc(SC)nnc2C)cc1	Autophagy mod active (no result: Insulin prom inh, bCat KO growth, PTEN del growth)
COc1ccc(C(=O)NCc2cc(C)nc3ccccc23)cc1OC	Insulin prom inh 100 (no result: bCat KO growth, PTEN del growth)
COc1ccc(CNC(=O)COC(=O)CC2CC3CCC2C3)cc1OC (centres undefined)	none
CC(=O)C1=C(O)C(=O)N(c2ccc(S(=O)(=O)Nc3nccs3)cc2)C1c1ccc([N+](=O)[O-])cc1 (centres undefined)	none (no result: Insulin prom inh, bCat KO growth, PTEN del growth)
Cc1ccc(NP(=O)(c2ccc(N(C)C)cc2NC(=O)c2cccs2)N2CCOCC2)cc1 (centres undefined)	none (no result: Insulin prom inh)
O=C1NN=C(c2ccc(Cl)cc2)CC1c1c[nH]c2ccccc12 (centres undefined)	none (no result: bCat KO growth, PTEN del growth)
Cc1ccc(CN2C3CCCC2CC(NC(=O)c2ccc(C)cc2)C3)cc1 (centres undefined)	L major viab 81 (no result: Insulin prom inh, bCat KO growth, PTEN del growth)
Cc1ccc(C(=O)C(c2ccccc2)N2Cc3ccccc3C2=N)cc1 (centres undefined)	L major viab 99 (no result: Ins promoter up)
O=C(NC1CC1)C1CCN(C2CCN(C(=O)/C=C/c3ccc(F)cc3)CC2)CC1	L major viab 66 (no result: Insulin prom inh, bCat KO growth, PTEN del growth)
O=C(Oc1c(Cl)cc(Cl)c2cccnc12)c1cccs1	none (no result: Ins promoter up)
COc1ccc(C(=O)Nc2cc(C)nn2-c2nc3ccccc3[nH]2)c(OC)c1	none (no result: bCat KO growth, PTEN del growth)
CN(CC/C=C1/c2ccccc2CSc2ccccc21)CCCO	L major viab 56
Cc1ccc(S(=O)(=O)N2CCC(CN3C(=O)c4cccc5cccc(c45)C3=O)CC2)cc1	L major viab 95
Cc1cc(-n2cccn2)ccc1CN1CCN(C2CCCC2)C(CCO)C1 (centres undefined)	L major viab 64 (no result: Insulin prom inh, bCat KO growth, PTEN del growth)

Assay outcomes (PubChem)
